High-throughput results as filed in PubChem.
In the library only some 2.4% were active in any assay of this set; here they are far more common.
D2 ag-1: agonists of human D2 dopamine receptor (beta-arrestin); DiscoveRx PathHunter D2 beta-arrestin, luminescence, 90 min; 100% = 57 uM dopamine signal; activation, % (test concentration not listed); actives 0.084% (n = 360,000); AID 624465; in the data active means activation above about 40%; inconclusive means between about 15% and that limit
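DiscoveRx PathHunter D2 beta-arrestin cells (2,100/well) attached overnight, then compound-stimulated 90 min at 37 C in HBSS/10 mM HEPES/0.1% Tween-20 buffer; beta-galactosidase complementation read by luminescence after 1 h at ambient temperature. Dopamine 57 uM final (EC100) as control.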
D2 ag-2: D2 dopamine receptor (human) agonism; P14416; HEK293 T-REx D2 cells, calcium flux agonist mode; activation, % at 2 µM; actives 0.53% (n = 340,000);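 active means activation over 3 SD above normal in the single-dose calcium agonist read, cut at about 30% in these data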
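Tetracycline-induced HEK293 T-REx cells with force-coupled D2 receptor, plated overnight at 30 C, loaded with no-wash calcium dye. After a 10 s baseline, compound was pin-added and calcium flux read kinetically for 180 s; calcium rises flagged agonists.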
B2AR arrestin: beta2AR (human) beta-arrestin recruitment activity; Potency, µM (top dose mostly 46.1 µM), hits mostly activators; P07550; actives 0.02% (n = 330,000); AID 492947; beta-arrestin recruitment to beta2AR, cell-based reporter; further: nearly all actives have a fitted effect of over 65% in size
D2 PAM-1: potentiates the human D2 dopamine receptor allosterically; P14416; DiscoveRx D2 beta-arrestin cells, luminescence, 90 min; 100% = 57 uM dopamine signal; potentiation, % (test concentration not listed); actives 0.23% (n = 360,000); in the data active means potentiation above about 50%; inconclusive means mostly about 30% to 49%
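PathHunter D2 cells, attached overnight at 37 deg C, received compound in DMSO plus dopamine at EC20 (50 nM final) for 90 min at 37 deg C. Beta-arrestin recruitment was read as luminescence after 1 h with detection reagent at ambient temperature.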
D2 antag: antagonizes the human D2 dopamine receptor | HEK293 TREx D2 cells, calcium flux, dopamine EC80 | inhibition, % at 10 µM | actives 2% (n = 340,000) | AID 485344; in the data active means inhibition above about 30%; inactive means below that, where a call was filed
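Compounds are added to dye-loaded, induced HEK293 T-REx cells coupled to calcium release via D2; after a 3 min kinetic read an EC80 dopamine stimulus is given and fluorescence is recorded for 3 more min.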
D2 PAM-2: positively modulates the human D2 dopamine receptor allosterically; P14416; HEK293 T-REx D2, calcium flux, EC20 dopamine potentiation; potentiation, % at 10 µM; actives 0.34% (n = 340,000);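 active means potentiation over 3 SD above the plate norm, cut at about 30% in these data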
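Potentiation of an EC20 dopamine calcium response is measured in a force-coupled, tetracycline-inducible Hek293 Trex D2 line. Compound-only kinetic reads over 180 s flag agonists before dopamine addition.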
D3 arrestin ag: D3 receptor agonism confirmed, beta-arrestin readout; shares compounds with D2 ag-2; DiscoveRx D3 beta-arrestin cells, luminescence, 90 min; Potency, µM (series often up to 76.9 µM), most hits filed as activators; actives 4% (n = 2,300); further: nearly all actives have a fitted effect of over 70% in size
Target sequence (P35462 whole entry, looked up): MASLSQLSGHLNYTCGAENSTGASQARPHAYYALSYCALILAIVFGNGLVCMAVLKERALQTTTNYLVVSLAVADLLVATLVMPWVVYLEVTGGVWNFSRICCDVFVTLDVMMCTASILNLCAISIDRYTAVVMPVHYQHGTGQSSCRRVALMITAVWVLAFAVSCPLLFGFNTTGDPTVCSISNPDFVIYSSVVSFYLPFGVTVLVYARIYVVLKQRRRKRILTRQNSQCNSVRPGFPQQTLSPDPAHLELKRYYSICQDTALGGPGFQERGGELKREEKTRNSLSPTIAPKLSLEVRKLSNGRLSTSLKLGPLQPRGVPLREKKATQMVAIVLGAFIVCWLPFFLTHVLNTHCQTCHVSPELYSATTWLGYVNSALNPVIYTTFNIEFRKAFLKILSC
D2 ag-3: activates human D2 dopamine receptor in D3 counterscreen; shares compounds with D2 ag-2; DiscoveRx PathHunter D2 beta-arrestin, luminescence, 90 min; response scale: percent relative to full dopamine signal; Potency, µM (highest dose often 76.9 µM), most hits filed as activators; actives 5.9% (n = 2,300); AID 720507; further: nearly all actives have a fitted effect of over 70% in size
Of the large screens only hits and unclear results are named; the others gave an inactive call (follow-up assays come after a bar, where shown); ! = not active in a repeat. Unless noted, the call rests on the fitted dose curve; in most records, active means well fitted activation curve with a large enough effect; inconclusive means small, poorly fitted or top-dose-only effect; inactive means flat fitted curve, though single readings scatter.

CCc1nc2ccc(C(=O)NCCCN3CCN(c4ccccc4F)CC3)cc2nc1CC	D2 antag 88 | D3 arrestin ag inactive | D2 ag-3 inactive
O=C(OCCc1cc2ccccc2c(=O)o1)c1cccc(Br)c1	none | D3 arrestin ag inactive | D2 ag-3 inactive
O=[N+]([O-])c1cccc(/C=N/NC2=NCCCCC2)c1	none
CN(C)S(=O)(=O)c1ccc(NC(=O)Cc2ccc(S(=O)(=O)N3CCOCC3)s2)cc1	none
Cc1cn2c(=O)c(C(=O)N3CCN(c4ccccc4)CC3)cnc2s1	none | D3 arrestin ag inactive | D2 ag-3 inactive
COc1ccc(CNCC2COc3ccccc3O2)cc1 (centres undefined)	D2 ag-2 62.8, D2 antag 139.9 | D3 arrestin ag inactive | D2 ag-3 inactive
CC1CN(S(=O)(=O)c2ccc(C(=O)Nc3nnc(-c4ccc5c(c4)CCCC5)o3)cc2)CC(C)O1 (centres undefined)	none
COCCN=c1scc(-c2cccs2)n1/N=C/c1ccc(O)c(O)c1O	D2 ag-1 93.7, D2 ag-2 78.4, D2 PAM-1 75.7, D2 antag 73.3 | D3 arrestin ag 25.1µM | D2 ag-3 7.08µM
Oc1ccc(Cl)cc1C=NCCc1ccccc1	D2 ag-2 43.4 | D3 arrestin ag inconclusive | D2 ag-3 inactive
O=S(=O)(NC1CCN(S(=O)(=O)c2c(F)cccc2F)C1)c1ccc2c(c1)OCCO2 (centres undefined)	none (no result: D2 ag-1, D2 PAM-1) | D3 arrestin ag inactive | D2 ag-3 inactive
O=C(Cn1nnc2ccccc21)OCC(=O)c1ccc(F)cc1	none
O=C(NCCNS(=O)(=O)c1ccccc1)c1ccc([N+](=O)[O-])cc1	D2 ag-2 57.5 | D3 arrestin ag inactive | D2 ag-3 inactive
COc1ccc(N2CCN(C(=O)CCn3c(=O)[nH]c4cc(OC)c(OC)cc4c3=O)CC2)cc1	none (no result: D2 ag-1, B2AR arrestin, D2 PAM-1, D2 antag)
CC(OC(=O)c1ccc(-n2cnnn2)cc1)C(=O)Nc1ccc(F)c(F)c1F (centres undefined)	none | D3 arrestin ag inactive | D2 ag-3 inactive
COc1ccc(NS(=O)(=O)c2cc(NC(=O)c3ccc(C)o3)ccc2N2CCCCC2)cc1	none
COc1cc(OC)cc(C(=O)NC(C(=O)NNC(=O)c2cc(Cl)ccc2OC)C(C)C)c1 (centres undefined)	none
COc1ccc(CCC(=O)N(C)CC(=O)Nc2ccc(Cl)c(C(F)(F)F)c2)cc1	none
CCOC(=O)CCNCC1COc2ccccc2O1 (centres undefined)	none
CCCN(CCC)CCCNC(=O)CC(C(=O)N1CCc2ccccc21)n1ccnc1 (centres undefined)	none | D3 arrestin ag inactive | D2 ag-3 inactive
C/C(=N\NC(=S)Nc1cccc(C)c1)c1ccco1	D2 ag-2 70, D2 antag 67 | D3 arrestin ag inactive | D2 ag-3 inactive
CC(=O)Nc1nc(N)n(-c2ccccc2)n1	none (no result: B2AR arrestin)
OCCC1CN(CCCc2ccccc2)CCN1CCc1ccccc1 (centres undefined)	none
CN=c1scc(-c2ccc(F)cc2)n1/N=C/c1ccc(O)c(O)c1	D2 ag-1 102.9, D2 ag-2 31.9, D2 PAM-1 inconclusive, D2 antag 76.2 (no result: D2 PAM-2) | D3 arrestin ag 12.6µM | D2 ag-3 31.6µM
O=C(NCc1ccccc1)c1cc(-c2cccs2)on1	none (no result: D2 ag-2, D2 antag, D2 PAM-2)
CN(CC(=O)Nc1ccc(F)cc1)C(=O)Cn1c(=O)oc2ccccc21	none | D3 arrestin ag inactive | D2 ag-3 inactive
CS(=O)(=O)c1ccccc1C(=O)N1CCN(Cc2ccccc2)CC1	none (no result: D2 ag-2, D2 antag, D2 PAM-2) | D3 arrestin ag inactive | D2 ag-3 inactive
OCC1(Cc2ccc(Cl)cc2)CCN(CCCc2ccccc2)CC1	D2 ag-1 40.6, D2 ag-2 77.6, D2 antag 69.1 | D3 arrestin ag inactive | D2 ag-3 inconclusive
O=S(=O)(Cc1cnc(Cl)s1)c1ccccc1	none
CCCN(CCC)CCCNC(=O)CC1Nc2ccccc2NC1=O (centres undefined)	D2 ag-2 50.8 | D3 arrestin ag inactive | D2 ag-3 inactive
CCOc1ccc(CNS(=O)(=O)c2ccc(-c3ccc(=O)[nH]n3)o2)cc1OC	none
O=C(Nc1nnc(S(=O)(=O)N2CCOCC2)s1)c1ccccc1F	none
O=C(c1ccccc1Cc1ccccc1)N1CCN(S(=O)(=O)c2ccccc2Br)CC1	none
COc1cccc(N(C(=O)CNC(=O)c2ccco2)C(C(=O)NC2CCCC2)c2ccncc2)c1 (centres undefined)	none (no result: D2 PAM-2)
CCN1CCc2nc(NC(=O)c3ccccc3)sc2C1	none (no result: B2AR arrestin)
O=C(CCCCCNC(=O)c1ccccc1Br)N=Nc1c(O)[nH]c2ccccc12	none | D3 arrestin ag inactive | D2 ag-3 inactive
CC[C@]12c3[nH]c4ccc(Cl)cc4c3CCN1C(=O)[C@@H](CC(=O)NCc1cccc(C(F)(F)F)c1)C[C@@H]2C(=O)N1CCN(C(=O)c2ccco2)CC1	none (no result: D2 ag-2, D2 PAM-1, D2 antag, D2 PAM-2)
CCOC(=O)N1CCC(N2CCN(Cc3ccccc3)C(CCO)C2)CC1 (centres undefined)	D2 ag-1 inconclusive, D2 ag-2 78.4, D2 antag 76.2 | D3 arrestin ag inactive | D2 ag-3 inconclusive
O=C(CCN1CCN(c2ccccc2)CC1)Nc1ccc(OCc2ccccc2)cc1	D2 ag-2 52.7, D2 antag 65.0 | D3 arrestin ag inconclusive | D2 ag-3 inconclusive
Cc1ccccc1NC(=O)NCCCN1CCN(c2ccccc2)CC1	D2 ag-1 inconclusive, D2 ag-2 77, D2 antag 79 | D3 arrestin ag inconclusive | D2 ag-3 inconclusive
Cc1ccc(NC(=O)CC(NC(=O)c2ccccc2Cl)c2ccccc2)nc1 (centres undefined)	none | D3 arrestin ag inactive | D2 ag-3 inactive
Cc1ccc2cc(C)c3nnc(SCC(=O)c4cccs4)n3c2c1C	none
COc1ccc(-c2noc(-c3ccc(N4CCN(C)CC4)c([N+](=O)[O-])c3)n2)cc1OC	none (no result: D2 ag-1, B2AR arrestin, D2 PAM-1, D2 antag)
O=C(O)CC1(CC(=O)Nc2ccccc2N2CCOCC2)CCCC1	none
CC1(C)CC(=O)C2=C(C1)OC(/N=C/N1CCCC1)=C(C#N)C2c1ccccc1 (centres undefined)	none
